The values that follow come from PubChem BioAssay (NCATS).

Assay [1] relates to HIV-1 nucleocapsid protein NCp7 (binding to TG oligonucleotide). The experiment in a line: HIV Nucleocapsid (AID 346; call rule not given here;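 also: potency is read from the fitted curve at half-maximal effect; potency is for inhibitors that block NC binding and lower polarization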). To be noted: HIV-1 NC / fluorescein-TGTGTGTG probe, fluorescence polarization. In a few lines: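 Inhibition of nucleocapsid binding to single-stranded 5'-TGTGTGTG probe (10 nM) was measured by fluorescence polarization after 1 hr at room temperature with 100 nM protein under high-salt, zinc-containing, reducing conditions.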

Assay [2] addresses Lysosomal acid glucosylceramidase (Homo sapiens) (UniProt P04062). The experiment in a line: Glucocerebrosidase-p2 (AID 348; in the data active = potency below about 10 µM; also: potency is read from the fitted curve at half-maximal effect). Particulars: purified GBA, blue fluorogenic substrate, 40 min. In a few lines:
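Normal human glucocerebrosidase (0.2 nM) with blue fluorogenic substrate (80 uM final) in citrate/phosphate pH 5.9 with 10mM sodium taurocholate, 0.01% tween-20; 40 min RT, NaOH/glycine stop; fluorescence Ex 365/Em 440; AC50 from a titration from 0.6 nM upwards.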

The nature of assay [3]: AP1 Signaling Pathway (AID 357). Also: % is scaled to controls: 0 for no effect and ±100 for the full control effect. An outline of the steps: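 ME-180 cells with beta-lactamase reporter under AP-1 response element, stimulated with EC50 EGF; compounds tested in titration series, 5 h at 37 °C. CCF4 substrate added 2.5 h at room temperature; 460/530 nm emission ratio gave %activity and AC50.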
Assay [4] can be described thus: NFAT Signaling Pathway (AID 444).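 Also: carbachol stimulus at about its EC50 of 1 µM final; % is scaled to controls: 0 for no effect and ±100 for the full control effect.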 To be noted: Jurkat NFAT-bla M1, carbachol, beta-lactamase ratio, 5 h; at 7.69 µM (top of the series). In a few lines:
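Jurkat cells with NFAT-driven β-lactamase reporter and co-expressed M1 receptor, stimulated with carbachol (final 1 uM, ~EC50), compound titration, 5 h at 37 °C. CCF4 loaded 1 h at RT; 460/530 nm ratio gave %activity and AC50.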

Assay [5] can be described thus: Stat Signaling Pathway (AID 446).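 Also: ME-180 cervical cancer cells given 40 pM IL-6 alongside compound; SIE-controlled beta-lactamase reporter measured as 460/530 nm FRET emission ratio; % is scaled to controls: 0 for no effect and ±100 for the full control effect.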 An outline of the steps: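 FRET read-out (405 nm excitation, 460/530 nm emission) of a beta-lactamase reporter under a STAT-inducible element in ME-180 cervical carcinoma cells. Cells with compound receive 40 pM IL-6 for 5 h. Values are normalised to AC90 stimulation and AC90 JAK-inhibitor controls.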
Assay [6] concerns the target Glucocorticoid receptor (Homo sapiens) (UniProt P04150). Description: GR-EFC Redistribution (AID 451; calls by dose curve; also: potency is read from the fitted curve at half-maximal effect). To be noted: CHO-K1 GR-EFC translocation, beta-gal luminescence, 2 h. In a few lines: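 CHO-K1 cells expressing nuclear EA and GR-ED fragments of b-gal; compounds titrated up to 46 uM final, 2 h at 37 C. GR nuclear translocation read as complemented b-gal luminescence after 1 h RT detection.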

Assay [7] deals with Mitogen-activated protein kinase 10 (Mus musculus) (UniProt Q61831). Description: JNK3 AlphaScreen Assay (AID 530).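 Also: kinase came from lysate of stimulated human HepG2 cells; signal reports phosphorylation of biotinylated GST-cJun 1-79 at Ser73 with 10 µM ATP; % is scaled to controls: 0 for no effect and ±100 for the full control effect.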 An outline of the steps: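 Activity was read by AlphaScreen after JNK3-containing HepG2 lysate (cytokine pre-activated) phosphorylated biotinylated GST-cJun with 10 uM ATP at room temperature. Phospho-Ser73 cJun antibody with Protein-A acceptor beads provided detection.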
On the technique in general: Alpha assays give light when donor and acceptor beads are brought close together.

Assay [8] has as its target 3',5'-cyclic-AMP phosphodiesterase 4B (Homo sapiens) (UniProt Q07343). The experiment in a line: qHTS Assay for Inhibitors of PDE-IV (AID 607; active = well fitted activation curve with a large enough effect in the main read-out, with a control signal flat, not every such curve was filed as active; also: % of control where 0% means no effect). An outline of the steps:
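Cell-based read-out of cAMP via a modified cyclic nucleotide-gated channel and membrane potential dye (535/590 nm) in HEK293 cells expressing PDE4 endogenously. Compounds tested up to 22.9 uM final; 100 uM RO 20-1724 reference.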
In general terms: Quantitative high-throughput screening tests each substance at several concentrations.

Assay [9] can be described thus: qHTS Assay for Identification of Small Molecule Agonists for Hypoxia Response Element Signaling Pathway (AID 914; active = well fitted activation curve with a large enough effect in the signal ratio, with a control signal flat, not every such curve was filed as active; the % refers to the signal ratio; also: % of control where 0% means no effect). Particulars: ME-180 (cervical carcinoma) HRE-bla reporter, beta-lactamase ratio, CoCl2, 17 h; activation: stronger effect = higher value. An outline of the steps: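 Reporter activity (beta-lactamase, CCF4 460nm/530nm ratio) in HRE-bla ME-180 cells is recorded after 17 h compound exposure with EC50 CoCl2 at 37 degrees Celsius. AC50 values come from titration data.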

A short description of assay [10]: qHTS Assay for Lipid Storage Modulators (AID 1519; calls by dose curve). To be noted: Drosophila S3 cells, BODIPY lipid droplet/cell ratio, laser cytometry, cells loaded with oleic acid; for activity change, negative = inhibition: at 57.5 µM (top of the series). An outline of the steps: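 Cells seeded at 5,000 per well were treated with compounds over a concentration series and loaded with oleic acid (400 uM, as added). Lipid droplet fluorescence (488 nm excitation, 500-530 nm channel) was read by laser-scanning cytometry and normalized to 20 uM Triacsin C.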

Assay [11] in a line: Primary qHTS for small molecule stabilizers of the endoplasmic reticulum resident proteome: Secreted ER Calcium Modulated Protein (SERCaMP) assay (AID 1508630; active = well fitted curve in the direction sought with a large enough effect; an effect the other way counts as inactive or inconclusive; also: % is scaled to controls: 0 for no effect and ±100 for the full control effect). An outline of the steps:
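The SH-SY5Y reporter protocol was run at 3 concentrations up to 38.3 uM (primary) or 11 concentrations (follow-up): 16 h compound, 100 nM thapsigargin for 4 h, then extracellular luciferase luminescence.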

Assay [12] has as its target Cytochrome P450 1A2 (Homo sapiens) (UniProt P05177). Description: p450-cyp1a2 (AID 410; calls by dose curve; also: potency is read from the fitted curve at half-maximal effect). In a few lines:
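Luminescent demethylation readout: Luciferin-ME (100uM, equal to Km) turned over by 20nM CYP1A2 for 60 min at room temperature after NADPH regeneration addition, following 10 min compound preincubation. Normalization used 57 uM furafylline as full inhibition.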

For assay [13], the target named is Cytochrome P450 2C9 (Homo sapiens) (UniProt P11712). Description: qHTS Assay for Inhibitors and Substrates of Cytochrome P450 2C9 (AID 883; active = well fitted curve in the direction sought with a large enough effect; an effect the other way counts as inactive or inconclusive; also: potency is read from the fitted curve at half-maximal effect; nearly all actives have a fitted effect of over 60% in size). An outline of the steps: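 Signal: luciferase luminescence reporting luciferin produced by CYP2C9. Conditions: 10nM enzyme, Luciferin-H 100uM at KM, 25mM KPO4, 37C, 60 min NADPH-driven reaction. Reference: 57uM sulphaphenazole as 100% inhibition.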
Cytochrome P450 2C9 (Homo sapiens), sequence (P11712 whole entry, looked up): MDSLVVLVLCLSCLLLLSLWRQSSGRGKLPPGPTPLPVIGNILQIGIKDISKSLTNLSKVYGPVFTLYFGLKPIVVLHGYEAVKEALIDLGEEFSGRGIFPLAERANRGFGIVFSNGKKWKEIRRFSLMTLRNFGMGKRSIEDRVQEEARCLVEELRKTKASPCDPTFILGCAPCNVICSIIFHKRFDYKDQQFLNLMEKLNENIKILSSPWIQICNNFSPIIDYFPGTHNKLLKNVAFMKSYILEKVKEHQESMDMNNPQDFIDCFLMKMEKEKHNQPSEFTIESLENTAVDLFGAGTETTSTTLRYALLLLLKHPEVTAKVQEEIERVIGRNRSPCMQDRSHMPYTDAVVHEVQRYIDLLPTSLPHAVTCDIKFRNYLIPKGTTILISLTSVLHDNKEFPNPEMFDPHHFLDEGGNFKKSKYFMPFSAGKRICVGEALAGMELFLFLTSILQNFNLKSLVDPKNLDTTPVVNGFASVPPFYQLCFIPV

In assay [14] the target is Cytochrome P450 3A4 (Homo sapiens) (UniProt P08684). Description: qHTS Assay for Activators of Cytochrome P450 3A4 (AID 885; active = well fitted curve in the direction sought with a large enough effect; an effect the other way counts as inactive or inconclusive; also: nearly all actives have a fitted effect of over 65% in size; also: potency is read from the fitted curve at half-maximal effect). In a few lines: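 Luminescent readout of luciferin formed from 25 uM Luciferin-PPXE (KM level) by 20 nM CYP3A4 in 200 mM KPO4, with 60 min NADPH-driven reaction at room temperature after 10 min compound exposure. Ketoconazole (57 uM) defined 100% inhibition.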
Cytochrome P450 3A4 (Homo sapiens), sequence (P08684 whole entry, looked up): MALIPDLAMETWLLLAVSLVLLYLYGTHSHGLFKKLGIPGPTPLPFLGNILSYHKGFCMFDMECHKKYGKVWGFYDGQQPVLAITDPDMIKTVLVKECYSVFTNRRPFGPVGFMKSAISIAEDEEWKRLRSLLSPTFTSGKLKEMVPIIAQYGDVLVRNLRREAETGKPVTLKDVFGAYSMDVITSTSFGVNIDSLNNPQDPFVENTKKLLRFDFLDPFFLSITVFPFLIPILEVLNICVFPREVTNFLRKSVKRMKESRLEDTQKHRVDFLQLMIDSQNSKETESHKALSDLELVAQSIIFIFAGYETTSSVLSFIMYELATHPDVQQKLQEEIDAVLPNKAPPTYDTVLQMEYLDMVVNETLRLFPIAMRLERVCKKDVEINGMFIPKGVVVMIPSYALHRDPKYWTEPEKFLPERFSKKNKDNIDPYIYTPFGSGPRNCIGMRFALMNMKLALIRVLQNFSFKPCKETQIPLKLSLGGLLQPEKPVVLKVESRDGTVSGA

The target is the same in assay [15]. The experiment in a line: qHTS Assay for Inhibitors and Substrates of Cytochrome P450 3A4 (AID 884; active = well fitted curve in the direction sought with a large enough effect; an effect the other way counts as inactive or inconclusive; also: % is scaled to controls: 0 for no effect and ±100 for the full control effect; nearly all actives have a fitted effect of over 50% in size). An outline of the steps:
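Luminescent readout of luciferin produced by CYP3A4 (20 nM) dealkylation of Luciferin-PPXE, 25 uM (its KM). NADPH-driven reaction ran 60 min at RT after 10 min compound preincubation; data scaled to 57 uM ketoconazole as 100% inhibition.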

The mark [16] stands for this setting: measured here: cell count channel max response.
Where [17] appears, read: measured here: lipid channel max response.

Inconclusive results are not listed. Activity calls are given as the source filed them. Unless noted, calls follow the shape of the dose curve; as a rule, active = well fitted curve in either direction with a large enough effect (not every such curve was filed as active); inconclusive = small, poorly fitted or top-dose-only effect, or another doubt; inactive = flat fitted curve, though single readings scatter.

Lysosomal acid glucosylceramidase (Homo sapiens), sequence (P04062 whole entry, looked up): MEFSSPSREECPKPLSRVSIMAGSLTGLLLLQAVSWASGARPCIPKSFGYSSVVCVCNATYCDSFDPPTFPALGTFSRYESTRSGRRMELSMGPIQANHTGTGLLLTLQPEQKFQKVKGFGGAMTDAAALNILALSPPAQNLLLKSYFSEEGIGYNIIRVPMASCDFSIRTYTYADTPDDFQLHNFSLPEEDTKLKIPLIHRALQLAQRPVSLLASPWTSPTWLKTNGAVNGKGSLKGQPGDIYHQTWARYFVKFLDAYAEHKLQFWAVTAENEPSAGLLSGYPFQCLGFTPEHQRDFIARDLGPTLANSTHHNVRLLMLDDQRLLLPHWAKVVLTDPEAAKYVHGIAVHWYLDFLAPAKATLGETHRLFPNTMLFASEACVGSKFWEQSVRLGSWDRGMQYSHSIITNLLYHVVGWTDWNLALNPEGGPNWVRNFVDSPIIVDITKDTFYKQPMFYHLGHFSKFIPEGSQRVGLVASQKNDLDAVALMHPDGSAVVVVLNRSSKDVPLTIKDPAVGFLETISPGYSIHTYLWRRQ
Cytochrome P450 1A2 (Homo sapiens), sequence (P05177 whole entry, looked up): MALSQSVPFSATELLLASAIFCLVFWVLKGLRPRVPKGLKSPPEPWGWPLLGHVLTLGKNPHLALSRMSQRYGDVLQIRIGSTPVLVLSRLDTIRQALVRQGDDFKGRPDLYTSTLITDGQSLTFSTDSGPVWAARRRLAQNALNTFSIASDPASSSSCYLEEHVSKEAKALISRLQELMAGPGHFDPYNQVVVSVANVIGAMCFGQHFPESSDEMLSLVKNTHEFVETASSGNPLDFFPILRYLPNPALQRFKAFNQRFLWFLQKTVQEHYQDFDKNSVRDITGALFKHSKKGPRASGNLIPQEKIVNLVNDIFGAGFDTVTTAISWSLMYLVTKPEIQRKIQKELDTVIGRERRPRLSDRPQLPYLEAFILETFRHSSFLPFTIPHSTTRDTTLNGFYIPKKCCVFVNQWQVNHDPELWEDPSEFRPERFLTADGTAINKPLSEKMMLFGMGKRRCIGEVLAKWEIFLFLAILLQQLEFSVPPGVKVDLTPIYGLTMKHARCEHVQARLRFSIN
3',5'-cyclic-AMP phosphodiesterase 4B (Homo sapiens), sequence (Q07343 whole entry, looked up): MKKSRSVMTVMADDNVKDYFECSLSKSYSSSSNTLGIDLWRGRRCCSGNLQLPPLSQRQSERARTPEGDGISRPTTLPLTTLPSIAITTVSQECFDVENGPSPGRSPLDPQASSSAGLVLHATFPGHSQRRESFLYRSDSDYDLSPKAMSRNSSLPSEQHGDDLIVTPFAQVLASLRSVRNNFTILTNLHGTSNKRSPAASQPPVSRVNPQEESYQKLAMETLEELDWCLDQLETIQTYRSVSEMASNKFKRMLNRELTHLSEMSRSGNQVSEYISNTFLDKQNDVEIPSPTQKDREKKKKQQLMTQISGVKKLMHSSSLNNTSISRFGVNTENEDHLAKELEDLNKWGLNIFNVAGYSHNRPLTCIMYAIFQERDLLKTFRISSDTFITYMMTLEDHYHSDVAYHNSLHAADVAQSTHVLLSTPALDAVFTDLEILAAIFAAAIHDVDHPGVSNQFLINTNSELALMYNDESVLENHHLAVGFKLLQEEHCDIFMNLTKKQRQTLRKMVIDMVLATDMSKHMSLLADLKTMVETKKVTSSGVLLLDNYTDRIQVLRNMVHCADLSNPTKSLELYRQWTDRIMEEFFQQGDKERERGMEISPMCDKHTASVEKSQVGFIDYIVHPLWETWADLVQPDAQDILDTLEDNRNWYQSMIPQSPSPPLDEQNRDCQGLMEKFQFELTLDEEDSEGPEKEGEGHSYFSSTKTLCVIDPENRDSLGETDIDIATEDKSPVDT
Glucocorticoid receptor (Homo sapiens), sequence (P04150 whole entry, looked up, the tested form may be a part): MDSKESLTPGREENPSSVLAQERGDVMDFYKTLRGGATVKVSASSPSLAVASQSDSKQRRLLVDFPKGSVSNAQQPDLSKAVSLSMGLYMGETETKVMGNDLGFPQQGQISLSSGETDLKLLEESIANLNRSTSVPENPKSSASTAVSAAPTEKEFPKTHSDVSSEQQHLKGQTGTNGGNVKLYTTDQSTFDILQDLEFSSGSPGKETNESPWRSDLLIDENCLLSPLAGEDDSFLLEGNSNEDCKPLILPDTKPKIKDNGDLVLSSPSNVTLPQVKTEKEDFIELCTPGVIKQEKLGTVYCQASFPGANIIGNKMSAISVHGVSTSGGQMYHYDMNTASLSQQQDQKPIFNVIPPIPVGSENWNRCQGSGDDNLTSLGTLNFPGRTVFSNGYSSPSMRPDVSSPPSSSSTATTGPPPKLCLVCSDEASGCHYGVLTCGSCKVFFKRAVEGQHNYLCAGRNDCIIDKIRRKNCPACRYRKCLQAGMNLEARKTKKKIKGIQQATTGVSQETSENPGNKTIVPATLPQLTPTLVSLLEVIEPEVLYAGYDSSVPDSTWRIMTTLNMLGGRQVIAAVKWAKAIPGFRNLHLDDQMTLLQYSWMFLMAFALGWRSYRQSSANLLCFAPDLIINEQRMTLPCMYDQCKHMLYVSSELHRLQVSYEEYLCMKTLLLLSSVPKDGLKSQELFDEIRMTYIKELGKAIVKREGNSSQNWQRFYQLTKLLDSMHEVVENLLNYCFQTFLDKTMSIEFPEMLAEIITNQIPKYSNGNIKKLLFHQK

As for `c1cnc(N2CCCC3(CCNCC3)C2)nc1`, the Potency was > 20 µM (inactive) in [1], > 11.4 µM (inactive) in assay [2] and > 46 µM (inactive) in assay [6]. In addition, the compound was called inactive in [3], in assay [5], in assay [7] and in assay [11]. In addition, the figures for the activity change, negative = inhibition in assay [4] and in [10] were -26.8% (inactive) and 7.13% (inactive), respectively. Further, in [8], the Potency entry is “inactive”. The activation in [9] was 6.96% (inactive). Moreover, the values for the max response in assay [10] (setting [16]) and in assay [10] (setting [17]) were 9.32% and 19.3%, respectively.
In the case of `c1cnc(N2CC3(CCNCC3)C2)nc1`, the Potency in [1] is > 20 µM (inactive); in [2], > 11.4 µM (inactive); in [6], > 46 µM (inactive). In addition, the compound was called inactive in [3], in [5] and in assay [11]. Further, the figures for the activity change, negative = inhibition in [4] and in assay [10] were -1.58% (inactive) and 1.55% (inactive), respectively. In assay [8], the Potency result is “inactive”. Besides, the max response turned out to be 11.6% in assay [10] (setting [16]) and 15.7% in assay [10] (setting [17]).
For the compound `C[C@@H]1C[C@@H](O)[C@@]2(O)[C@]13CC(=O)OC[C@]2(C)[C@@](C)(O)C(=O)C3`, the outcome in assay [11] was inactive.
In the case of `c1ccc(N2CC3(CCNCC3)C2)cc1`, the Potency in assay [1] was > 20 µM (inactive); in [2] it was > 11.4 µM (inactive); in [6] it was > 46 µM (inactive). The result in assay [3], in [5] and in [11] was inactive. The Potency entry in [12] and in assay [8] was “inactive” in each case. Further, the activity change, negative = inhibition is -5.86% (inactive) in assay [4] and 3.32% (inactive) in assay [10]. Further, the max response in assay [10] (setting [16]) was 11.6%; in assay [10] (setting [17]), 20.7%.
On to `O=C(c1ccco1)N1CCC[C@@]2(CCN(Cc3ccncc3)C2)C1`, for which the Potency in assay [1] is > 20 µM (inactive); in [2] it was > 11.4 µM (inactive); in assay [12], 3.98 µM (active); in [13], 3.16 µM (active). Further, the call in assay [3], in assay [5], in assay [7] and in assay [11] was inactive. For the same compound, the results for the activity change, negative = inhibition in assay [4] and in assay [10] were -1.52% (inactive) and 3.05% (inactive), respectively. Besides, the Potency result in assay [8] and in [14] was “inactive” throughout. The max response in assay [10] (setting [16]) came to 6.21%; in [10] (setting [17]), 9.36%.
`O=C(Nc1cccc(F)c1)N1CC2(CCN(C(=O)Oc3ccccc3)CC2)C1`: the Potency in assay [1] was > 20 µM (inactive); in [2] it was > 11.4 µM (inactive); in assay [12], 12.6 µM (active); in assay [6] it was > 46 µM (inactive); in [14], 12.6 µM (active). Besides, the result in [3], in assay [5], in assay [7] and in assay [11] was inactive. The results for the activity change, negative = inhibition in [4] and in assay [10] were 16.5% (inactive) and 5.68% (inactive), respectively. Further, the Potency entry in assay [8] and in assay [15] was “inactive” each time. Further, the max response in assay [10] (setting [16]) was -9.16%; in assay [10] (setting [17]) it was -1.47%.
Regarding `c1ccc(N2CC3(CCNCC3)C2)nc1`, the Potency is > 20 µM (inactive) in assay [1], > 11.4 µM (inactive) in [2] and > 46 µM (inactive) in assay [6]. The compound was called inactive in assay [3], in assay [5], in assay [7] and in assay [11]. Besides, the Potency result in assay [8] was “inactive”. Moreover, in assay [10], the activity change, negative = inhibition is -0.659% (inactive). The max response in assay [10] (setting [16]) stood at 12.4%; in assay [10] (setting [17]), 14.7%.
